Shown are actives, neighbours in structure and some others; about 7.3% of the full set was active somewhere.
FMDV antiviral = High Throughput Screening for Foot and Mouth Disease Virus Antivirals; FMDV antiviral cell-based qHTS; 1.2% of 410,000 active; Potency, µM (series often up to 57.9 µM), inactives show top-dose activity change, negative = inhibition, usual class: inhibitors; calls by dose curve; tested in HEK293T cells; note: read-out not given here; potency is the fitted concentration of half-maximal effect; nearly all actives have a fitted effect of over 45% in size
HCV inhibitor = qHTS Assay for Inhibitors of Hepatitis C Virus (HCV). Potency, µM (highest dose often 41.8 µM), without a hit: at the top dose activity change, negative = inhibition, actives largely listed as inhibitors. AID 651820, 2012. Huh7.5.1 HCVcc-Cre infection, luciferase reporter, 44 h. 3.4% of 340,000 active; active = well fitted inhibition curve with a large enough effect; inconclusive = small, poorly fitted or top-dose-only effect, or another doubt; inactive = no such curve, though single readings can be large or run the other way; note: potency is the fitted concentration of half-maximal effect
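Seed cells (1,000/well) for 4 h; treat with compound and infect with HCVcc-Cre, moi about 0.5. Incubate 44 h, then detect luciferase activity.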
HCMV antiviral = qHTS Assay for inhibitors of the human cytomegalovirus (HCMV). HFF cells, HCMV-luciferase reporter, 72 h; active compounds read low. activity change, negative = inhibition, % at 57.5 µM. 4.5% of 410,000 active; in the data active = activity change below about -60%; inconclusive = no clear call, values can overlap the other calls; inactive = above about -39%
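Human foreskin fibroblasts infected with luciferase-reporter HCMV at MOI 1 PFU/cell, compounds at two doses. Luciferase measured 72 h post infection; normalized to buffer-only basal and Salinomycin (10uM) controls.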
Vaccinia mCherry = qHTS for Stage-Specific Inhibitors of Vaccinia Orthopoxvirus: mCherry Reporter Primary qHTS; Vaccinia virus mCherry reporter infection, fluorescence; Potency, µM (titrated, usually from 36.5 µM), inactives show at the top dose activity change, negative = inhibition, actives largely listed as inhibitors; 0.63% of 310,000 active; AID 720579, 2013; calls by dose curve; tested in A549 cells; note: potency is the fitted concentration of half-maximal effect; nearly all actives have a fitted effect of over 35% in size
Vaccinia Venus = qHTS for Stage-Specific Inhibitors of Vaccinia Orthopoxvirus: Venus Reporter Primary qHTS | AID 720580, 2013 | 0.46% of 330,000 active | Potency, µM (doses to about 36.5 µM), for the others: at the top dose activity change, negative = inhibition, actives largely listed as inhibitors | Vaccinia virus Venus reporter expression, fluorescence; calls by dose curve; tested in A549 cells; note: potency is the fitted concentration of half-maximal effect; nearly all actives have a fitted effect of over 30% in size
Active calls of the source: *; i = inactive; u = inconclusive; x = no result given; [ ] = remark or other dose. % is set by controls: 0 for no effect and ±100 for the full control effect.

SMILES | FMDV antiviral | HCV inhibitor | HCMV antiviral | Vaccinia mCherry | Vaccinia Venus
Nc1ccc(CC(N)c2csc(Nc3ncccn3)n2)cc1 (configuration not stated) | 3% | x | -24 | u | u
O=C(NCc1cccnc1)c1ccc(-c2ccc(F)c(F)c2)c2ccoc12 | u | x | -85* | u | -25%
COC(=O)[C@@H]1CCCN1C(=O)c1c(OC)cc(=O)n2c1CCN(Cc1cc(OC)ccc1F)CC2 | 3% | x | x | -6% | -1%
Nc1cccc(/C=C2\C=Cc3ccccc32)c1 | x | x | x | -13% | -12%
Cc1ccc(NC(=O)Cn2c(=O)n(Cc3ccco3)c(=O)c3sc4ccccc4c32)c(C)c1 | -3% | x | -2 | -6% | -20%
O=C(CSc1nnc(-c2ccccc2)n1Cc1ccco1)Nc1ccc(S(=O)(=O)N2CCCC2)cc1 | -28% | 14µM* | -16 | x | x
CCN(CC)CCCn1c2c(c(SCC(=O)N3CCCc4ccccc43)nc1=O)CCC2 | -6% | -10% | u | i | -17%
Cc1ccc2oc(/N=C(\N)NC(=O)C(C)(C)C)nc2c1 | 35µM* | -69% | -90* | 0% | -18%
COC(=O)C1CCN(Cc2ccc3c(c2)CN(C(=O)c2cc4ccccc4n2C)CCO3)CC1 | u | x | x | -12% | -5%
CCCCOc1ccc(C(=O)OCC(=O)NC2CCCC2)cc1 | -25% | 10% | -100* | -9% | -8%
COc1cccc(CNC(=O)[C@H]2CCCN2C(=O)[C@H]2CCCN2C(=O)c2ccc(C)c(C)c2)c1 | x | x | -27 | x | x
COc1ccc(C(=O)NCc2nc(-c3cccc(C)c3)no2)cc1OC | -7% | x | -23 | -13% | -7%
CC(C)Cn1c(SCC(=O)N2CCCc3ccccc32)nc2ccccc2c1=O | u | u | -19 | 12% | -10%
CC(C)N(C(=NCc1ccccc1)NC(=O)c1ccccc1)C(C)C | 47% | -6% | -89* | i | -13%
COC(=O)[C@@]1(Sc2ccc(OC)cc2)CC(=O)N[C@@H]1c1ccc(OC(C)C)c(OC)c1 | x | x | -5 | x | x
Cc1ncc(CO)c(/C=N/NC(=S)Nc2cccc(Cl)c2)c1O | -10% | u | x | u | u
CC(C)(C)C(=O)Nc1ccc(NC(=O)C(C)(C)C)cc1 | 17% | 17% | -84* | -3% | -10%
Clc1cccc(-c2ccc(-c3nc4ccccn4c3NCc3ccccc3)cc2)c1 | -21% | 14µM* | -80* | u | u
COCCCNCCCCOc1ccc(OCc2ccccc2)cc1 | 55% | 11µM* | u | -3% | -19%
Cn1c(=O)c2c(ncn2CC(=O)Nc2nc(-c3ccccc3Cl)cs2)n(C)c1=O | 13µM* | u | -60* | x | x
COc1cccc(NC(=O)Cn2nnc(-c3nc(-c4ccccc4)no3)c2N)c1 | 18% | x | -8 | -12%[7.34 µM] | -6%[7.34 µM]
O=C(COc1ccc(Cl)cc1)N1CCCC1 | 21% | 3% | 40 | -10% | -8%
Cc1ccccc1C(=O)NC(CC(C)C)C(=O)Nc1ccc(F)c([N+](=O)[O-])c1 (configuration not stated) | -16% | 21% | -104* | -16% | -14%
OC(c1ccccc1)(c1ccccc1)C1CCN(CCCOc2cccc(C(F)(F)F)c2)CC1 | x | x | -66* | x | x
c1ccc(CN2CCC3(CCNCC3)CC2)cc1 | -26% | x | x | x | x
Cc1ccccc1NC(=O)c1sc(Cl)nc1C | -2% | 4% | -7 | 10µM* | u
CC(C)(C)C(=O)Nc1ccc(-c2nc3ccccc3c(=O)o2)cc1 | 4.5µM* | 12% | -64* | -3% | -18%
COc1ccc(C2CC(c3ccccc3)=NN2C(=O)c2cccs2)cc1 (configuration not stated) | 20% | u | -15 | -15% | -20%
CC1(C)CC(=O)c2c(O)cc(OCc3ccc(Br)cc3)cc2O1 | 14% | -13% | -109* | x | x

Compound activity: PubChem, National Center for Advancing Translational Sciences (NCATS)
